Laboratory results from PubChem BioAssay (NCATS).
Inconclusive results are not listed. Values without a mark were called inactive. Activity calls are given as the source filed them. Calls come from the whole dose curve; as a rule, active = well fitted curve in either direction with a large enough effect (not every such curve was filed as active); inconclusive = small, poorly fitted or top-dose-only effect, or another doubt; inactive = flat fitted curve, though single readings scatter.

experiment: AP1 Signaling Pathway (AID 357); settings: ME-180 (cervical carcinoma) AP-1-bla reporter, EGF-induced, beta-lactamase ratio, 5 h; at 7.69 µM (top of the series) unless noted;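 note: ME-180 reporter cells stimulated with EGF at its EC50 level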
Text: NCGC Assay Overview: Activator protein-1 (AP-1), a transcription factor, plays an important role in tumor genesis by regulating genes involved in cell proliferation, differentiation, apoptosis, and angiogenesis. AP-1 activity is induced by a complex network of signaling pathways that involves extracellular signals, such as growth factors. The AP-1 protein complex formed from c-Fos and c-Jun binding to the AP-1 response element results in transcriptional activation of genes containing such elements within their promoter. Low molecular weight molecules have been discovered and developed to modulate various components of these signaling pathways, for example, MAP kinase inhibitors. However, many points of pathway modulation remain untested due to the lack of chemical probes making this signaling locus of general interest. Using a beta-lactamase reporter-gene under control of the AP-1 response element, a cell-based assay [CellSensor(TM) AP-1-bla ME-180 developed by Invitrogen Corp.] was used to measure EGF-induced signaling. Library compounds were measured for their ability to modulate positively or negatively the action of EC50 EGF on reporter gene activity. Compounds were screened in a titration series in 1536-well format. Positive and negative modulators were identified based on the AC50 values derived from the screening data.
NCGC Assay Protocol Summary: 2500 cells/5uL in Opti-MEM medium containing 0.5% dialyzed FBS, 0.1 mM NEAA, 1 mM sodium pyruvate and 10 mM HEPES was dispensed into 1536-well plates and cells were cultured at 37 degrees Celsius overnight. […] After centrifugation at 1000 rpm for 2 seconds the plates were incubated at 37 degrees Celsius for 5 hours. 1 uL of CCF4-dye mixture was added to each well. After incubated at room temperature for 2.5 hours the plates were measured on an EnVision plate reader at Excitation 405nm, Emission1=460nm and Emission 2=530nm. The %Activity was determined from the ratio of 460nm/530nm.
% is set by controls: 0 for no effect and ±100 for the full control effect.

First: COc1cccc(-c2cncnc2Nc2ccc(F)cc2)c1
Second: COc1ccccc1-c1cncnc1NCc1cccnc1
The activity change, negative = inhibition of the first is lower: -13.2% for the first, -10.2% for the second.

Going from `Cc1cnc(CNc2ncnc3ccc(-c4c(C)noc4C)cc23)cn1` to `CNc1cc(-c2c(C)noc2C)ncn1`, the activity change, negative = inhibition rises from 12.8% to 25.4%.

Going from `COc1ccc(NC(=O)N2CCCC3(CCN(C(=O)c4csnn4)CC3)C2)cc1` to `COc1ccc(NC(=O)N2CC[C@@]3(CCCN(C(=O)c4cnccn4)C3)C2)cc1`, the activity change, negative = inhibition falls from -1.51% to -10.4%.

Going from `FC(F)(F)c1ccccc1-c1nccc(NCc2cccs2)n1` to `COc1ccccc1-c1cc(NCc2ccccc2)ncn1`, the activity change, negative = inhibition rises from 2% to 3.71%.

Going from `Cc1noc(C)c1-c1nccc(-n2ccnc2)n1` to `Cc1noc(C)c1-c1cc(NC2CC2)ncn1`, the activity change, negative = inhibition falls from 3.6% to -3.03%.

First: COCC(=O)N1CCC2(CC1)CN(Cc1ccc(C#N)cc1)C2
Second: CC(=O)N1CCC2(CC1)CN(Cc1ccccc1)C2
The activity change, negative = inhibition of the first is lower: 3.59% for the first, 9.85% for the second.

First: CN1CCN(c2cc(-c3ccoc3)ncn2)CC1
Second: CN1CCN(c2nc(-c3cccc(C#N)c3)nc3ccccc23)CC1
The activity change, negative = inhibition of the first is lower: -1.21% for the first, 9.54% for the second.

Compared with `CS(=O)(=O)N1CCC2(CC1)CN(Cc1cc(C(F)(F)F)cc(C(F)(F)F)c1)C2`, `COc1ccccc1CN1CC2(CCN(S(C)(=O)=O)CC2)C1` is lower in activity change, negative = inhibition: 5.66% for the first, -11.2% for the second.

First: CS(=O)(=O)N1CCC2(CCN(C(=O)Nc3cccc(C#N)c3)CC2)CC1
Second: COC(=O)N1CCC2(CC1)CN(C(=O)Nc1cccc(C#N)c1)C2
The activity change, negative = inhibition of the first is lower: 2.04% for the first, 2.52% for the second.

First: COc1ccc(Oc2ncc3nc(-c4ccc(Cl)cc4)c(=O)n(C[C@H]4CCCO4)c3n2)cc1
Second: COCCn1c(=O)c(-c2cccc(C#N)c2)nc2cnc(Oc3ccccc3)nc21
The activity change, negative = inhibition of the first is lower: -19.3% for the first, -13% for the second.

First: Cc1ccccc1-c1nc(NC2CCNCC2)c2ccccc2n1
Second: Cn1cc(-c2nc3cnc(Oc4ccccc4)nc3n(C)c2=O)c2ccccc21
The activity change, negative = inhibition of the first is higher: 19.1% for the first, 0.766% for the second.

Compared with `O=C(c1cnccn1)N1CCC[C@@]2(CCN(c3ccncc3)C2)C1`, `O=C(c1cnccn1)N1CCC[C@@]2(CCN(c3ncccn3)C2)C1` is lower in activity change, negative = inhibition: -3.24% for the first, -3.69% for the second.

Going from `Cn1c(=O)cnc2cnc(OCc3ccccc3)nc21` to `COc1ncc2ncc(=O)n(C)c2n1`, the activity change, negative = inhibition rises from -10.8% to -3.14%.

Compared with `CN(Cc1ccco1)c1ncnc2ccc(-c3cccc(C#N)c3)cc12`, `COc1cccc(-c2cc(N(C)Cc3ccco3)ncn2)c1` is higher in activity change, negative = inhibition: 6.41% for the first, 22.2% for the second.

First: CS(=O)(=O)N1CCC[C@@]2(CCN(C(=O)Nc3cccc(F)c3)C2)C1
Second: O=C(Nc1cccc(F)c1)N1CCCC2(CCN(S(=O)(=O)c3ccccc3)CC2)C1
The activity change, negative = inhibition of the first is higher: -7.6% for the first, -9.39% for the second.

First: O=C(Oc1ccccc1)N1CCC2(CC1)CCN(c1ncccn1)CC2
Second: COc1ccc(C(=O)N2CCC3(CCN(C)CC3)CC2)cc1
The activity change, negative = inhibition of the first is higher: 3.96% for the first, -25.4% for the second.

Going from `CN1CCN(c2ncc3ncc(=O)n(C[C@H]4CCCO4)c3n2)CC1` to `O=c1c(-c2cc(F)cc(F)c2)nc2cnc(N3CCOCC3)nc2n1C[C@H]1CCCO1`, the activity change, negative = inhibition rises from -9.63% to 10.4%.

Compared with `Cc1nc2cnc(N3CCN(C)CC3)nc2n(Cc2ccc(F)cc2)c1=O`, `CCNc1ncc2nc(-c3cn(C)c4ccccc34)c(=O)n(Cc3cccc(OC)c3)c2n1` is lower in activity change, negative = inhibition: 1.11% for the first, 0.603% for the second.

`CC(C)NC(=O)N1CCC2(CC1)CCN(C(=O)c1ccncc1)CC2` and `COCCNc1ncnc2ccc(-c3ccc(C(=O)N(C)C)cc3)cc12` are the same in activity change, negative = inhibition: -7.19% for the first, -7.19% for the second.

`COCCn1c(=O)c(-c2ccccc2)nc2cnc(OCc3ccccc3)nc21` showed an activity change, negative = inhibition of -11.6%.

In the case of `O=c1c(-c2cc(F)cc(F)c2)nc2cnc(N3CCNCC3)nc2n1Cc1cccs1`, the activity change, negative = inhibition is reported as 98% [activator] (active).
